Data on six compounds can be found in PubChem BioAssay (NCI).

Compounds without any hit were thinned out: in the full panel of roughly 83,000, 20% have a hit.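 Negative percent growth values reflect cell death: -40 means 40% of the cells present at the start died, and -100 means all died.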 Values without a mark were called inactive. Calls of active or inactive are those of the source. Rule for the calls: active = growth percent below 10; inactive = the rest.

Among the test systems are NCI-H23 lung; NCI-H226 lung; NCI-H322M lung; HOP-62 NSCLC; NCI-H460 lung; NCI-H522 lung; A549/ATCC NSCLC; 786-0 renal; COLO 205 colon; DU-145 prostate; K-562 leukemia; MALME-3M melanoma; MDA-MB-231 breast; RXF 393 renal; SF-268 CNS; SF-295 CNS; SF-539 CNS; UACC-257 melanoma; M14 melanoma; HOP-92 NSCLC.
Holding throughout (experiment): NCI-60 one-dose screen, 48 h (100 = growth as untreated, 0 = no growth, -100 = all killed)
Conditions in all cases: 10 µM unless noted

Turning to `O=C(Cn1c(/C=C/c2ccccc2)nc2ccccc2c1=O)Nc1ccc(Cl)cc1`, the growth was 59.8% in the test with NCI-H23 lung; 30.2% with NCI-H226 lung; 74.8% in the test with NCI-H322M lung; 57.9% in the test on HOP-62 NSCLC; 38.7% in the test on NCI-H460 lung; 76.7% in the test on NCI-H522 lung. For the same compound, the growth with A549/ATCC NSCLC was 33.8%; in the test with 786-0 renal, -48.9% (active); with COLO 205 colon it was 78.4%; in the test with DU-145 prostate, 71.3%; with K-562 leukemia, 85.2%; in the test on MALME-3M melanoma, 59.1%. For the same compound, the growth was 4.32% (active) in the test on MDA-MB-231 breast; -8.9% (active) in the test on RXF 393 renal; 75.2% with SF-268 CNS; 59.1% in the test with SF-295 CNS; 58.7% in the test with SF-539 CNS; 83.6% in the test on UACC-257 melanoma. In the test with M14 melanoma, the growth was 81.7%.
Regarding `NS(=O)(=O)c1ccc(-n2cc(-c3cccc(NC(=O)c4cc(N5CCOCC5)cc(C(F)(F)F)c4)c3)nn2)cc1`, the growth was 54.7% in the test with NCI-H23 lung; 26.2% in the test on NCI-H226 lung; 71.4% in the test on NCI-H322M lung; 12.9% in the test with HOP-62 NSCLC; 9.47% (active) in the test with HOP-92 NSCLC; 38.2% in the test with NCI-H522 lung. The growth in the test with A549/ATCC NSCLC is 76.7%; in the test with 786-0 renal, 44.9%; with COLO 205 colon, 76.9%; in the test on DU-145 prostate, 83%; in the test with MALME-3M melanoma, 54.1%; in the test with MDA-MB-231 breast, 37.4%. Moreover, the growth is 41.1% in the test with SF-268 CNS; 54% in the test on SF-295 CNS; 19.3% in the test with SF-539 CNS; 66.3% in the test on UACC-257 melanoma; 78.8% with M14 melanoma.
On to `CC1CCCCN1CCCNC(=O)N/C(N)=N/c1nc2ccccc2s1` (stereo not given), for which the growth in the test on NCI-H23 lung is 58.8%; in the test with NCI-H226 lung, 48.5%; in the test on NCI-H322M lung, 77%; with HOP-62 NSCLC it was 59.6%; in the test with NCI-H460 lung, 42.2%; in the test with NCI-H522 lung it was 72.2%. In addition, the growth is 47.3% in the test with A549/ATCC NSCLC; 29.5% with 786-0 renal; -58.6% (active) with COLO 205 colon; 72.1% in the test with DU-145 prostate; -27.6% (active) in the test with K-562 leukemia; -93.2% (active) with MALME-3M melanoma. Also, the growth was 5.45% (active) in the test on RXF 393 renal; 49.7% with SF-268 CNS; 15.3% in the test with SF-295 CNS; -60.9% (active) with SF-539 CNS; -86.8% (active) in the test on UACC-257 melanoma; -85.2% (active) in the test on M14 melanoma.
As for `CCCS(=O)(=O)N1CCCC(C(=O)Nc2nc3ccc(NC(=O)c4ccc(F)c(OC)c4F)cc3s2)C1` (stereo not given), the growth with NCI-H23 lung was 33.9%; in the test with NCI-H226 lung, 27.9%; in the test on NCI-H322M lung it was 75.6%; in the test on HOP-62 NSCLC, 68.4%; with NCI-H460 lung it was 55.9%; with NCI-H522 lung it was 39.9%. Besides, the growth is 57% in the test with A549/ATCC NSCLC; 37.6% in the test with 786-0 renal; 31.6% in the test with COLO 205 colon; 72.7% with DU-145 prostate; 27.6% in the test with K-562 leukemia; 52.7% with MALME-3M melanoma. For the same compound, the growth in the test on MDA-MB-231 breast is 62.9%; in the test on RXF 393 renal, 8.45% (active); with SF-268 CNS it was 56.9%; with SF-295 CNS, 23%; in the test on SF-539 CNS, 47.2%; with UACC-257 melanoma, 25.2%. For the same compound, the growth in the test on M14 melanoma is 56.7%.
With `Cn1nc(C(F)(F)F)cc1-c1cc(Cl)c(COc2ccc(Cl)cc2)c(-c2ccc(Cl)c(C(F)(F)F)c2)c1O`, the growth is -46.7% (active) with NCI-H23 lung; -39.5% (active) in the test with NCI-H226 lung; 6.41% (active) in the test with NCI-H322M lung; -40.9% (active) in the test with HOP-62 NSCLC; -48.1% (active) with NCI-H460 lung; -27.7% (active) in the test with NCI-H522 lung. For the same compound, the growth is 2.95% (active) in the test with A549/ATCC NSCLC; -63.5% (active) in the test with 786-0 renal; -83.2% (active) in the test with COLO 205 colon; 8.66% (active) in the test with DU-145 prostate; 1.2% (active) in the test on K-562 leukemia; -52.4% (active) in the test on MALME-3M melanoma. Besides, the growth in the test with RXF 393 renal was -47.7% (active); in the test on SF-268 CNS, -0.375% (active); in the test on SF-295 CNS, -70.8% (active); with SF-539 CNS, -77.9% (active); in the test with UACC-257 melanoma, -31.4% (active); in the test on M14 melanoma, -67% (active).
On to `O=C(CN1C(=O)/C(=C/c2ccccc2F)SC1=S)N1CCOCC1`, for which the growth in the test on NCI-H23 lung was 89.1%; with NCI-H226 lung it was 66.5%; in the test on NCI-H322M lung, 90.3%; with HOP-62 NSCLC, 119%; in the test on NCI-H460 lung, 102%; in the test with NCI-H522 lung it was -83.2% (active). The growth with A549/ATCC NSCLC is 95.5%; with 786-0 renal, 74.9%; in the test on COLO 205 colon, 98.5%; in the test with DU-145 prostate, 56.3%; in the test on K-562 leukemia it was 19.2%; in the test with MALME-3M melanoma it was 51.8%. The growth in the test on MDA-MB-231 breast was 92%; in the test with RXF 393 renal, 71.8%; in the test with SF-268 CNS it was 99.1%; in the test with SF-295 CNS it was 108%; with SF-539 CNS, 82.3%; with UACC-257 melanoma, 89.6%. In addition, the growth in the test with M14 melanoma is 79.4%.
